Laboratory results reported in PubChem BioAssay AID485275 (NMMLSC, 2010).
Out of some 330,000 compounds screened, about 1,400 (0.42%) were called active. The full list was thinned out, with actives kept by preference. A number with no mark means an inactive call.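 How the source made its calls: active means plate passing quality check with inhibition over a set limit, or well fluorescence over plate mean plus 4 SD; inactive means the rest.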

Assay: inhibitors of Candida efflux pumps in yeast, primary screen, S. cerevisiae, Nile Red, multiplex (AID 485275);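 further: Nile Red retained in pooled yeast measured as flow cytometry median fluorescence; 0% = buffer negative control and 100% = Enniatin B positive control; higher means more Nile Red kept so more efflux inhibition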
Conditions: S. cerevisiae Candida pump triplex, at 10 µM, hits give high values

Structure (SMILES) | inhibition
CN1CCC(N(C)Cc2cccnc2)CC1 | 0.12%
CCN1CC2C3CCC(C)(O3)C2C1 (stereo not given) | -0.18%
Cc1ccc(-n2c(-c3ccc([N+](=O)[O-])cc3)nc3ccccc3c2=O)cc1 | -0.08%
O=[N+]([O-])c1cnc2ccc3ccccc3c2c1 | 0.41% (active)
COC(=O)C1=C(c2ccc(Cl)c(C(F)(F)F)c2)C[C@@H]2CC[C@H]1N2C(=O)NC1CC1 | -0.03%
Clc1ccc2nc3c(c(-c4ccccc4)c2c1)CNCC3 | -0.17%
C/C(=N/O)c1ccc2ccc3ccccc3c2c1 | 0.16%
CN(c1ccccc1)c1ccc([N+](=O)[O-])c2nonc12 | -0.18%
CCN(CC)c1ccc([N+](=O)[O-])c2cccnc12 | 1.08% (active)
c1cc2c(cc1CCNC1CCCCCC1)OCO2 | 0.08%
